Test results as given in PubChem BioAssay (NCATS).
“And” between values parts separate entries of the source, which are not always exact repeats. Equal values may be shown once. Records with an inconclusive call do not appear. The source made the active and inactive calls. Unless noted, calls come from the whole dose curve.

molecular target: Estrogen receptor (Homo sapiens) (UniProt P03372); assay: qHTS assay for small molecule agonists of estrogen receptor alpha signaling (AID 588514); settings: ER-alpha-UAS-bla HEK293, beta-lactamase ratio, 18 h; series mostly up to 76.8 µM; activation: at the top concentration; note: nearly all actives have a fitted effect of over 70% in size; note: potency is the fitted concentration of half-maximal effect;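 for activation: 0% = vehicle only and 100% = reference agonist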
Sequence (P03372 whole entry, looked up): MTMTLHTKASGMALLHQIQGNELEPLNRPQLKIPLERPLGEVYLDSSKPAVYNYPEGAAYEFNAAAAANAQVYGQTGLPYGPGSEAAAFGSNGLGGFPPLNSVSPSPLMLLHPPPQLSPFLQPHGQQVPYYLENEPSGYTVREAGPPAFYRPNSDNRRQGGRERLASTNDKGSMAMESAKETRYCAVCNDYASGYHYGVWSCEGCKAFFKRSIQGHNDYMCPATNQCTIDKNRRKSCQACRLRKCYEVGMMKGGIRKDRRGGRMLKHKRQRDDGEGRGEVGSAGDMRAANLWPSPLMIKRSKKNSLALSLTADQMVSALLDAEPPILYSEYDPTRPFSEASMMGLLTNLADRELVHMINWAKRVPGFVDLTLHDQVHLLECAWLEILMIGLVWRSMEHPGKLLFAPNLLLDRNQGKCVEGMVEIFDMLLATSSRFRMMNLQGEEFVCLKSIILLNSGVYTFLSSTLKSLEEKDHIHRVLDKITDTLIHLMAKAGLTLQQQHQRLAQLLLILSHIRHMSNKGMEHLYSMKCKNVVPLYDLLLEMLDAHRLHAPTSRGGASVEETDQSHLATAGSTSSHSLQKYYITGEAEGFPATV
Procedure, shortened: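 Fluorescence from CCF4 cleavage reports ER-alpha-driven beta-lactamase expression in HEK 293 cells treated 18 hrs at 37 C. Data normalized to 17-beta-estradiol (20 nM) and DMSO, fitted to Hill equation.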

Compound | activation | Potency
Nc1ccccc1C(=O)O | -0.552% (inactive) | –
CC(C)c1cccc(C(C)C)c1O | 10.4% (inactive) | –
NCCc1ccc(O)cc1 | -4.78% (inactive) | –
CN1C[C@H](C(=O)N[C@]2(C)O[C@@]3(O)[C@@H]4CCCN4C(=O)[C@H](Cc4ccccc4)N3C2=O)C=C2c3cccc4[nH]cc(c34)C[C@H]21 | 8.51% (inactive) | –
O=C(O)CCCc1ccc(N(CCCl)CCCl)cc1 | 0.643% (inactive) | –
COc1cc(OC)c(OC)cc1C=O | -10.3% (inactive) | –
COP(=S)(OC)Oc1ccc(SC)c(C)c1 | 6.74% (inactive) | –
CC(C)NC(C)C | -7.03% (inactive) | –
Nc1ccc([As](=O)(O)O)cc1 | – | 15.8 µM (active)
COP(=S)(OC)Oc1cc(Cl)c(Cl)cc1Cl | 1.19% (inactive) | –
O=P1(N(CCCl)CCCl)NCCCO1 (stereo not given) | – | inactive
CC1(C)C(C=C(Cl)Cl)C1C(=O)OC(C#N)c1cccc(Oc2ccccc2)c1 (stereo not given) | -3.83% (inactive) | –
C[C@]12CCC(=O)C=C1CC[C@@H]1[C@@H]2CC[C@@]2(C)[C@H]1CC[C@]2(C)O | – | 12.6 µM (active)
COC(=O)C(c1ccccc1)C1CCCCN1 (stereo not given) | -7.56% (inactive) | –
CCOC(=O)CC(SP(=S)(OC)OC)C(=O)OCC (stereo not given) | – | inactive

molecular target: Androgen receptor (Homo sapiens) (UniProt P10275); assay: qHTS assay for small molecule agonists of androgen receptor signaling (AID 588515; active = well fitted curve in the direction sought with a large enough effect in the signal ratio, with a control signal flat; the % refers to the signal ratio; note: % is set by controls: 0 for no effect and ±100 for the full control effect); settings: AR-UAS-bla HEK293, beta-lactamase ratio, agonist 16 h; hits give high values
Sequence (P10275 whole entry, looked up): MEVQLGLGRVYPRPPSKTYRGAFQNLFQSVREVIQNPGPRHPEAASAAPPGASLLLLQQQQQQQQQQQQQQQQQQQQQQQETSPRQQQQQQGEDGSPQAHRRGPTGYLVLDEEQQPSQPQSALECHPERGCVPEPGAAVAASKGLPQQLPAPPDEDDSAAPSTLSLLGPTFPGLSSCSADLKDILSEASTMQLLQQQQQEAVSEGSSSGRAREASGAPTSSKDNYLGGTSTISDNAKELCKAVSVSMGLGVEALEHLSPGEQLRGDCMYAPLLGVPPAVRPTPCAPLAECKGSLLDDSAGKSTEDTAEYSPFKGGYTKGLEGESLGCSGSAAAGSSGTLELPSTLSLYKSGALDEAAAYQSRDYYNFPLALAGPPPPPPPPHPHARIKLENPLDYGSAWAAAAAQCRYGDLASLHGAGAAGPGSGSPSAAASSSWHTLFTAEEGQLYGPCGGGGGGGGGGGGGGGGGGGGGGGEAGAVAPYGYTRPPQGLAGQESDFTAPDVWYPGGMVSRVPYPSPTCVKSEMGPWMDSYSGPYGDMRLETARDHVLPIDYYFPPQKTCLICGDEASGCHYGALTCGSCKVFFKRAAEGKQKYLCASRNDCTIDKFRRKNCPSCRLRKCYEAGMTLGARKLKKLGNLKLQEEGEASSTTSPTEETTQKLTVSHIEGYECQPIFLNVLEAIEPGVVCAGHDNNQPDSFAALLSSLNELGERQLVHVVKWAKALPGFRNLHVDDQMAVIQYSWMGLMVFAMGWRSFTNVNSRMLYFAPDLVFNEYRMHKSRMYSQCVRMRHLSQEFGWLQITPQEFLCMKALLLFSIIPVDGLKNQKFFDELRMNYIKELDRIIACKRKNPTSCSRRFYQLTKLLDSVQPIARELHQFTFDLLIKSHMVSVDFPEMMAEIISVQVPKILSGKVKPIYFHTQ
Procedure, shortened: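 Stimulation of an AR-responsive β-lactamase reporter in GripTite HEK293 cells was measured after 16 h compound exposure at 37 °C, via CCF4 fluorescence after 2 h RT. EC50 from Hill fits, normalized to R1881 at 30 nM.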

Compound | activation
CC(C)c1cccc(C(C)C)c1O | -6.9% (inactive)
COc1cc(OC)c(OC)cc1C=O | -8.64% (inactive)
COC(=O)C(c1ccccc1)C1CCCCN1 (stereo not given) | 0.332% (inactive)
CCOC(=O)CC(SP(=S)(OC)OC)C(=O)OCC (stereo not given) | 17.2% (inactive) and 0.217% (inactive) and -5.72% (inactive)

molecular target: Androgen receptor (Homo sapiens) (UniProt P10275); assay: qHTS assay for small molecule antagonists of androgen receptor signaling (AID 588516; active = well fitted curve in the direction sought with a large enough effect in the signal ratio, with a control signal flat, not every such curve was filed as active; the % refers to the signal ratio; note: % is set by controls: 0 for no effect and ±100 for the full control effect); settings: AR-UAS-bla HEK293, beta-lactamase ratio, antagonist mode, 16 h; series mostly up to 76.8 µM; activity change, negative = inhibition: at the top concentration
Procedure, shortened: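 Compounds tested in titration against 10 nM R1881 in AR-responsive bla reporter HEK 293 cells; CCF4 fluorescence (460/530 nm) after 16 h exposure gave IC50 and efficacy.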

Compound | activity change, negative = inhibition
CC(C)c1cccc(C(C)C)c1O | 12.2% (inactive)
COC(=O)C(c1ccccc1)C1CCCCN1 (stereo not given) | 20.6% (inactive)
CCOC(=O)CC(SP(=S)(OC)OC)C(=O)OCC (stereo not given) | -13% (inactive)

molecular target: Bile acid receptor (Homo sapiens) (UniProt Q96RI1); assay: qHTS assay for small molecule antagonists of farnesoid X receptor signaling (AID 588526); settings: HEK293T FXR-UAS-bla, beta-lactamase ratio, antagonist mode; series mostly up to 76.7 µM; activity change, negative = inhibition: at the top concentration; note: potency is the fitted concentration of half-maximal effect; for activity change, negative = inhibition: % is set by controls: 0 for no effect and ±100 for the full control effect
Sequence (Q96RI1 whole entry, looked up): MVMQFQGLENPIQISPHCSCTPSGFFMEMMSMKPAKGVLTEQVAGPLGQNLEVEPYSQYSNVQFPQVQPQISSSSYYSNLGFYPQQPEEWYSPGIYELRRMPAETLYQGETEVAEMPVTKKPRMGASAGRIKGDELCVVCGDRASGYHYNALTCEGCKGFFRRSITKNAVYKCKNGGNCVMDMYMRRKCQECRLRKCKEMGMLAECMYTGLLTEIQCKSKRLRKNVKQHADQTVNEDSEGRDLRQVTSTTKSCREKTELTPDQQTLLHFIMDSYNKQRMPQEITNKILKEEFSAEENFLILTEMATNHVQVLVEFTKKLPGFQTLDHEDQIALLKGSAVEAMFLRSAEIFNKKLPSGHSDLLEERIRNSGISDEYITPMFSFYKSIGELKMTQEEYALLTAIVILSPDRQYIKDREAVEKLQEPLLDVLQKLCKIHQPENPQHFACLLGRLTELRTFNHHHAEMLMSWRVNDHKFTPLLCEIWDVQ
Procedure, shortened: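 Beta-lactamase reporter antagonist mode: HEK293T FXR-UAS-bla cells, titrated compound, CDCA stimulation, 16 h 37 C, CCF4 dye 2 h RT. Data normalized to CDCA 50 uM and DMSO; Hill-fit IC50.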

Compound | activity change, negative = inhibition | Potency
[N-]=[N+]=CC(=O)OC[C@H](N)C(=O)O | 3.24% (inactive) | –
Nc1ccccc1C(=O)O | -8.06% (inactive) | –
C[C@]1(O)CC[C@H]2[C@@H]3CCC4=CC(=O)CC[C@]4(C)[C@@]3(F)[C@@H](O)C[C@@]21C | -10.6% (inactive) | –
CN1C[C@H](C(=O)N[C@]2(C)O[C@@]3(O)[C@@H]4CCCN4C(=O)[C@H](Cc4ccccc4)N3C2=O)C=C2c3cccc4[nH]cc(c34)C[C@H]21 | – | 39.8 µM (active)
O=C(O)CCCc1ccc(N(CCCl)CCCl)cc1 | – | inactive
C[C@]12CCC(=O)C=C1CC[C@@H]1[C@@H]2CC[C@]2(C)C(=O)CC[C@@H]12 | 22.9% (inactive) | –
Nc1nc(N)nc(NC2CC2)n1 | 13.3% (inactive) | –
O=P1(N(CCCl)CCCl)NCCCO1 (stereo not given) | 4.56% (inactive) | –
Clc1ccc(C(c2ccc(Cl)cc2)C(Cl)(Cl)Cl)cc1 | -14.9% (inactive) | –
CC(=O)N1CCN(c2ccc(OC[C@H]3CO[C@](Cn4ccnc4)(c4ccc(Cl)cc4Cl)O3)cc2)CC1 | – | 44.7 µM (active)
COP(=S)(OC)SCN1C(=O)c2ccccc2C1=O | -0.491% (inactive) | –
COC(=O)C(c1ccccc1)C1CCCCN1 (stereo not given) | -3.92% (inactive) | –
CCC(C)(C)c1ccc(O)cc1 | 6.94% (inactive) | –

molecular target: Bile acid receptor (Homo sapiens) (UniProt Q96RI1); assay: qHTS assay for small molecule agonists of farnesoid X receptor signaling (AID 588527); settings: HEK293T FXR-UAS-bla, beta-lactamase ratio, 16 h; hits give high values;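 note: 0% = vehicle basal and 100% = reference agonist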
Procedure, shortened: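 Agonist-mode beta-lactamase reporter in GeneBLAzer FXR-UAS-bla HEK293T cells, titration up to 92 uM, 16 h exposure at 37 C, CCF4 fluorescence. Response scaled to DMSO (0%) and 100 uM chenodeoxycholic acid (100%), then Hill-fitted for EC50 and efficacy.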

Compound | activation
CN(C)c1ccc2nc3ccc(=[N+](C)C)cc-3sc2c1 | -2.46% (inactive)
O=C1c2ccccc2C(=O)C1C(=O)C(c1ccccc1)c1ccccc1 | -2.98% (inactive)
CC(O)CN(CCN(CC(C)O)CC(C)O)CC(C)O (stereo not given) | 0.352% (inactive)
S=P(N1CC1)(N1CC1)N1CC1 | 4.46% (inactive)
Cc1noc(NS(=O)(=O)c2ccc(N)cc2)c1C | 1.48% (inactive)
Oc1ccccc1 | 0.295% (inactive) and -0.629% (inactive) and -5.57% (inactive)
Oc1cccc(O)c1 | -2.84% (inactive)
Clc1ccc(C(c2ccc(Cl)cc2)C(Cl)(Cl)Cl)cc1 | 4.82% (inactive)
CC(O)C(=O)O (stereo not given) | -0.922% (inactive)
COc1c2occc2cc2ccc(=O)oc12 | 0.341% (inactive) and 4.08% (inactive)
CC(C)(C)CC(C)(C)c1ccc(OCCOCC[N+](C)(C)Cc2ccccc2)cc1 | -1.62% (inactive)
CC(=O)N1CCN(c2ccc(OC[C@H]3CO[C@](Cn4ccnc4)(c4ccc(Cl)cc4Cl)O3)cc2)CC1 | -1.01% (inactive)
c1ccc2sc(SSc3nc4ccccc4s3)nc2c1 | 4.39% (inactive)
COC(=O)C(c1ccccc1)C1CCCCN1 (stereo not given) | -2.4% (inactive)
CCC(C)(C)c1ccc(O)cc1 | -0.511% (inactive) and -0.445% (inactive)

molecular target: Glucocorticoid receptor (Homo sapiens) (UniProt P04150); assay: qHTS assay for small molecule agonists of glucocorticoid receptor signaling (AID 588532; active = well fitted curve in the direction sought with a large enough effect in the signal ratio, with a control signal flat; the % refers to the signal ratio;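 note: 100% = dexamethasone at 0.1 µM and 0% = DMSO only wells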); settings: HeLa MMTV-bla, beta-lactamase ratio, agonist, 18 h; hits give high values; percent of dexamethasone control, DMSO zero
Sequence (P04150 whole entry, looked up): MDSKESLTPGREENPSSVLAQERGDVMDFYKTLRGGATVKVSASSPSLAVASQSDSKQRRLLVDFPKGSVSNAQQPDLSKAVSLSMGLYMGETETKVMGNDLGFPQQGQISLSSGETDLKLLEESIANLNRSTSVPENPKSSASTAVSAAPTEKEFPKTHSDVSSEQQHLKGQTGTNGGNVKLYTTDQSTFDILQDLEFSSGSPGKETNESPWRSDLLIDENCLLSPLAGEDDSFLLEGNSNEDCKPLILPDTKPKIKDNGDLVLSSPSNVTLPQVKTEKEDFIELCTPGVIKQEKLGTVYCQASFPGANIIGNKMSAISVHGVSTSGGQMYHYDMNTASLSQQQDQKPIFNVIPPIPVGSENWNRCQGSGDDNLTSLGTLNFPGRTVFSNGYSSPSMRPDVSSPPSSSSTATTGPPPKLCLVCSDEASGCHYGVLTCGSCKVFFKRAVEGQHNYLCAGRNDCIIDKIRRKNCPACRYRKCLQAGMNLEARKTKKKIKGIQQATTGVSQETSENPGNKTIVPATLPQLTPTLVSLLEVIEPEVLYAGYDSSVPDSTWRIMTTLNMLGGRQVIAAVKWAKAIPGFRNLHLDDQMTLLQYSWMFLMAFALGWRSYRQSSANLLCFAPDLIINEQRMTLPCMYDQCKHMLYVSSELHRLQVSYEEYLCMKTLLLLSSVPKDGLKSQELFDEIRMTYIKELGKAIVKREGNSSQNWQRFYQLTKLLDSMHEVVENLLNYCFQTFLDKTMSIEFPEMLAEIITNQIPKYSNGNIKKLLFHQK
Procedure, shortened: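 Agonist-mode qHTS: GRE-driven beta-lactamase in HeLa cells exposed 18 h to titrated compounds (up to 92 uM), then CCF4 ratio read after 2 h at RT; Hill-fitted EC50, efficacy relative to 0.1 uM dexamethasone.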

Compound | activation
O=C1c2ccccc2C(=O)C1C(=O)C(c1ccccc1)c1ccccc1 | -2.9% (inactive)
NCCc1ccc(O)cc1 | 18.1% (inactive)
C[C@]1(O)CC[C@H]2[C@@H]3CCC4=CC(=O)CC[C@]4(C)[C@@]3(F)[C@@H](O)C[C@@]21C | 0.36% (inactive)
CN1C[C@H](C(=O)N[C@]2(C)O[C@@]3(O)[C@@H]4CCCN4C(=O)[C@H](Cc4ccccc4)N3C2=O)C=C2c3cccc4[nH]cc(c34)C[C@H]21 | -6.8% (inactive)
COc1cc(OC)c(OC)cc1C=O | 3.74% (inactive)
COP(=S)(OC)Oc1ccc(SC)c(C)c1 | -2.46% (inactive) and 5.56% (inactive)
CC(C)NC(C)C | -3.7% (inactive)
COP(=S)(OC)Oc1cc(Cl)c(Cl)cc1Cl | -3.3% (inactive)
O=P1(N(CCCl)CCCl)NCCCO1 (stereo not given) | 2.61% (inactive) and 1.05% (inactive)
Clc1ccc(C(c2ccc(Cl)cc2)C(Cl)(Cl)Cl)cc1 | 4.79% (inactive) and 0.666% (inactive)
CC1(C)C(C=C(Cl)Cl)C1C(=O)OC(C#N)c1cccc(Oc2ccccc2)c1 (stereo not given) | -2.93% (inactive)
COP(=S)(OC)SCN1C(=O)c2ccccc2C1=O | 10.5% (inactive)
COC(=O)C(c1ccccc1)C1CCCCN1 (stereo not given) | 2.14% (inactive)
CCC(C)(C)c1ccc(O)cc1 | -4.8% (inactive)
CCOC(=O)CC(SP(=S)(OC)OC)C(=O)OCC (stereo not given) | -4.46% (inactive) and 3.12% (inactive) and 14.7% (inactive)
